“And” between values parts separate entries of the source, which are not always exact repeats. Equal entries are not always repeated. In all, about 340,000 compounds went through this assay and about 3,300 (0.97%) were called active. Not shown: some 9% with an inconclusive outcome. Calls follow the shape of the dose curve; as a rule, active = well fitted inhibition curve with a large enough effect; inconclusive = small, poorly fitted or top-dose-only effect, or effect the other way; inactive = flat fitted curve, though single readings scatter. The list shows a part of the results.
Assay: qHTS Assay for Modulators of miRNAs and/or Inhibitors of miR-21; also: nearly all actives have a fitted effect of over 55% in size
Conditions: HeLa miR-21-FLuc reporter, luciferase luminescence, 48 h; actives lower the signal
Procedure, shortened: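 HeLa cells endogenously expressing miR-21, stably carrying CMV-driven firefly luciferase with a downstream miR-21 binding site, 2000 cells/well. Titrations up to approximately 40 uM, 48 hours; luciferase luminescence read.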
Potency is read from the fitted curve at half-maximal effect.

Potency, active:
COc1ccc(-c2cc(=O)c3ccccc3o2)cc1 5.85 µM
O=c1cc(-c2ccccc2F)oc2ccccc12 5.21 µM
Fc1cccc2sc(Nc3nc4cc5c(cc4s3)OCCO5)nc12 0.208 µM
Fc1cccc2sc(Nc3nc4cc5c(cc4s3)OCO5)nc12 3.69 µM
O=C(O)c1ccc(N=Nc2c(O)[nH]c3cc(Cl)ccc23)cc1 0.165 µM
O=C(O)c1ccc(N=Nc2c(O)[nH]c3ccc(Br)cc23)cc1 3.69 µM
COc1cc2c(cc1OC)-c1cc(Nc3ccc4c(c3)OCCO4)nc(=O)n1CC2 8.26 µM
CCc1nc2oc3ccccc3c(=O)c2c(=O)n1-c1ccc(C)cc1 1.65 µM
Cc1cc(C)n2c(nc3ccccc32)c1C(=O)NN 10.4 µM
Fc1ccc2nc(N3CCOCC3)sc2c1 16.5 µM
Clc1ccc(-c2nsc(N3CCOCC3)n2)c(Cl)c1 1.04 µM
Nc1nc2c(Cl)cc(Cl)cc2s1 18.5 µM
Clc1cc(Cl)c2nc(N3CCOCC3)sc2c1 16.5 µM
Fc1ccc2nc(N3CCCC3)sc2c1 4.14 µM
COc1ccc(/C=C/C(=O)c2ccc[nH]2)c(OC)c1OC 14.7 µM
O=C(/C=C/c1ccc2c(c1)OCO2)c1ccc[nH]1 3.69 µM
COc1ccc(/C=C/C(=O)c2ccc[nH]2)cc1OC 5.21 µM
CC(CCc1ccccc1)NC(=O)C(=O)Nc1ccccc1 (centres undefined) 1.65 µM
CC(C)CCNC(=O)c1ccc(-c2ccccc2)cc1 8.26 µM
CC(C)CCNC(=O)C(=O)Nc1ccccc1 2.07 µM
O=C(NCc1ccccn1)C(=O)Nc1ccccc1 6.56 µM
CS(=O)(=O)c1cnc2c(-c3ccsc3)cnn2c1N 5.21 µM
CS(=O)(=O)c1cnc2c(-c3ccc(F)cc3)cnn2c1N 1.85 µM
O=C(CCc1ccccc1)c1ccc2c(c1)OCCCO2 3.69 µM
O=C(c1ccccc1)c1ccc2c(c1)OCCCO2 2.07 µM
O/N=C(/CCc1ccccc1)c1ccc2c(c1)OCCO2 7.36 µM
Cc1cc(O)c(C(=O)Cc2csc(C)n2)c(O)c1 5.85 µM
Cc1oncc1-c1csc(-c2ccccc2)n1 5.21 µM
O=C1C2C(C(=O)N1/N=C/c1cccc([N+](=O)[O-])c1)C1C=CC2C12CC2 (centres undefined) 18.5 µM
O=C(Cn1c(/C=C/c2ccccc2)nc2ccccc21)Nc1ccc(F)cc1 5.21 µM
Cc1cccc(NC(=O)Cn2c(/C=C/c3ccccc3)nc3ccccc32)c1 5.85 µM
COc1ccc(C2CC(=O)c3ccccc3O2)cc1 (centres undefined) 16.5 µM
O=C1CC(c2ccc3c(c2)OCCO3)Oc2ccccc21 (centres undefined) 14.7 µM
Cc1ccc2c(c1)OC(c1ccc3c(c1)OCCO3)CC2=O (centres undefined) 16.5 µM
O=C1CC(c2ccc3c(c2)OCCO3)Oc2ccc([N+](=O)[O-])cc21 (centres undefined) 0.261 µM
CC(C)c1nc(C#N)c(NN)o1 16.5 µM
N/C(=N\OC(=O)/C=C/c1ccccc1Cl)c1ccncc1 0.414 µM
N/C(=N\OC(=O)/C=C/c1ccccc1Cl)c1cccnc1 2.07 µM
COc1ccc(-n2nc3cc(C)c(N)c(Br)c3n2)cc1 4.14 µM
CC1CCC/C(=N\Nc2ccc(Cl)c(C(=O)O)c2)C1 (centres undefined) 6.56 µM
O=[N+]([O-])c1ccc2cn(-c3ccccc3)nc2c1 1.65 µM
Cc1ccccc1/C=N/Nc1ncnc2nc[nH]c12 6.56 µM
Cc1ccsc1/C=N/Nc1ncnc2nc[nH]c12 3.29 µM
Fc1ccccc1/C=N/Nc1ncnc2nc[nH]c12 5.21 µM
C(=N\Nc1ncnc2nc[nH]c12)/c1cccs1 4.14 µM
COc1ccccc1/C=N\N=C(\N)c1ccccn1 2.07 µM
COc1ccc(/C=N/N=C(\N)c2nonc2N)cc1OC 7.36 µM
COc1cccc(/C=N/N=C(\N)c2nonc2N)c1O 3.69 µM
N/C(=N\N=C\c1ccc(O)c(O)c1)c1nonc1N 8.26 µM
N/C(=N\N=C\c1ccc(Br)o1)c1nonc1N 3.29 µM
COc1ccccc1OCc1cc(-c2ccccc2)no1 3.69 µM
Cc1cccc(OCc2cc(-c3ccccc3)no2)c1C 7.36 µM
Cc1ccc(-c2cc(N)n(-c3ccc(C)cc3)n2)cc1 11.7 µM and 1.85 µM
Cc1ccc(-c2cc(N)n(-c3ccc(F)cc3)n2)cc1 4.14 µM
O=C(O)c1cc(-c2ccc(C(F)(F)F)cc2)nc2n[nH]c(-c3ccccc3)c12 0.585 µM
COc1ccc(-c2nc(-c3ccc(O)cc3O)cs2)cc1OC 5.85 µM
COc1ccc(-c2csc(-c3cccs3)n2)c(OC)c1 1.04 µM
COc1ccc(-c2csc(-c3cccs3)n2)cc1OC 6.56 µM
COc1ccc(-c2ccc3ccccc3n2)cc1OC 2.07 µM
COc1ccc(Nc2nc(-c3cccs3)cs2)c(OC)c1 1.04 µM
Cc1ccc(/C=C2\OC(=O)c3ccccc32)cc1 3.69 µM
O=C(O)c1cc(N/N=C/c2ccc(N3CCOCC3)cc2)ccc1Cl 2.07 µM
CSc1nsc(N/N=C/c2ccc3c(c2)OCO3)c1C#N 0.826 µM
O=C(O)c1cc(N/N=C/c2ccc3c(c2)OCCO3)ccc1Cl 0.293 µM
Clc1ccccc1N/N=C/c1ccc2c(c1)OCO2 2.93 µM
CN(C)c1ccc(C(=O)/C=C/c2ccccc2)cc1 5.21 µM
CN(C)c1ccc(/C=C/C(=O)c2ccccc2O)cc1 4.14 µM
O=C1C(C=Nc2ccc(F)cc2)=C(O)c2ccccc21 2.07 µM
Cn1ccsc1=NC(=O)c1ccc(S(=O)(=O)C(F)F)cc1 7.36 µM
Cc1cccc(C(=O)N=c2sccn2C)c1[N+](=O)[O-] 4.65 µM
COC(=O)c1ccc(C(=O)N=c2sccn2C)cc1 4.14 µM
Cn1ccsc1=NC(=O)c1cccc(OC(F)F)c1 2.33 µM
Cn1ccsc1=NC(=O)c1ccc(OC(F)(F)F)cc1 4.65 µM
CCCCOc1ccc(C(=O)N=c2sccn2C)cc1OC 4.65 µM
CCCCc1ccc(-c2ccc(Br)cc2)nc1 3.69 µM
CCCCCc1ccc(-c2ccc(Br)cc2)nc1 3.69 µM
CCCCCc1ccc(-c2ccc(C(=O)Oc3ccc(C(=O)OC)cc3)cc2)nc1 0.656 µM
CCCCOc1ccc(-c2nnc(N)s2)cc1 14.7 µM
CCCOc1ccc(-c2nnc(N)s2)cc1 5.21 µM
CCCCCc1ccc(-c2nnc(N)s2)cc1 16.5 µM
COc1cc(-c2cc(=O)c3ccccc3o2)ccc1O 8.26 µM
COc1cc(-c2cc(=O)c3c(O)cc(O)cc3o2)ccc1O 4.14 µM
CCS(=O)(=O)n1nc(-c2ccc(Cl)cc2)nc1SCc1ccccc1 8.26 µM
CC(=O)c1cc(C#N)c(SCc2ccccc2)nc1C 13.1 µM
CC(=O)c1cnc2nc(SCc3ccccc3)nn2c1C 5.21 µM
CC(=O)c1cc(C#N)c(SCc2ccccn2)nc1C 7.36 µM
COCCCNCCCCOc1ccc(OCc2ccccc2)cc1 18.5 µM
C=CCNCCCCOc1ccc(OCc2ccccc2)cc1 7.36 µM
CC(O)CNCCCCOc1ccc(OCc2ccccc2)cc1 (centres undefined) 9.27 µM
CC(C)(C)C1(C)OC(=O)C(=Cc2ccc(OCC(=O)Nc3ccccc3)cc2)C(=O)O1 (centres undefined) 11.7 µM
Cc1ccc(C(=O)NCc2ccc3c(c2)CCO3)cc1C 10.4 µM
COC(=O)c1ccc(N=NN2CCOCC2)cc1 7.36 µM
COC(=O)c1ccc(N=NN2CCCCCC2)cc1 5.85 µM
COC(=O)c1ccc(N=NN2CCCCC2)cc1 7.36 µM
O=C(O)c1cccc(N=NN2CCCCCC2)c1 0.165 µM
Cc1cc(C(F)(F)F)c(C#N)c(SCC(=O)Nc2nc3cc(Br)ccc3s2)n1 3.69 µM
CCc1ccc(NC2Nc3cc(C)nn3S2)cc1 (centres undefined) 1.65 µM
Cc1ccc(NC2Nc3cc(C)nn3S2)c(C)c1 (centres undefined) 6.56 µM
Cc1csc(SCc2nnc(-c3ccc(Cl)cc3)o2)n1 4.65 µM
O=C(CSc1nc2ccccc2s1)N/N=C/c1ccccc1C(=O)O 16.5 µM
Cc1c(C=O)c2cc(OCc3ccccc3)ccc2n1C 4.14 µM
COc1ccc(-c2nc3n(c2C)Cc2ccccc2-3)cc1 6.56 µM
Oc1[nH]c2ccccc2c1N=Nc1ccc(F)cc1 5.85 µM
Cc1ccc(N=Nc2c(O)[nH]c3ccc(F)cc23)cc1 1.31 µM
CCOC(=O)c1c(C)[nH]c(C(=O)CSc2ccc(Cl)cc2)c1C 7.36 µM
CCOC(=O)c1c(C)[nH]c(C(=O)CSc2nccc(C)n2)c1C 4.65 µM
CCOC(=O)c1c(C)[nH]c(C(=O)COC(=O)C2CC2C)c1C (centres undefined) 2.61 µM
CCOC(=O)c1c(C)[nH]c(C(=O)COC(=O)CNC(=O)c2ccccc2Cl)c1C 13.1 µM
CCOC(=O)c1c(C)[nH]c(C(=O)COC(=O)CCSc2ccccc2)c1C 13.1 µM

Reference: PubChem BioAssay AID2289 (National Center for Advancing Translational Sciences (NCATS), 2010)
